Only some compounds are listed: those with a hit (about 3.1% of all), similar ones and a draw of the others.
EWS-Fli inh: blocks EWS/Fli oncoprotein-driven transcription | A673 NR0B1-luciferase reporter, viability-normalised | inhibition, % at 12.6 µM | hit rate 0.67% among 350,000 | AID 651661;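 active = mean inhibition of at least 50% after viability correction, with every replicate also passing that limit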;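 also: firefly luciferase signal divided by Alamar Blue viability fluorescence both relative to DMSO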
TWEAK Fn14 block: blocks TWEAK-Fn14 interaction in a reporter cell assay | TWEAK-stimulated Fn14 reporter cells, luciferase luminescence, 8 h | inhibition, % at 10 µM | hit rate 2% among 360,000 | AID 1159606; in the data active = inhibition above about 50%
PAX8 reporter: lowers PAX8-driven luciferase in RMG-I cells; RMG-I TPO-luciferase reporter, SteadyGlo, 24 h; inhibition, % at 12.6 µM; hit rate 1.2% among 360,000; AID 652154;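 active = mean replicate inhibition at least 60% with every replicate also reaching 60%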;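 also: luciferase light reporting Pax8 driven TPO promoter activity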
EBV LMP1 NFkB: inhibitors of Epstein-Barr LMP1-induced NF-kappaB reporter; hit rate 0.69% among 350,000; LMP1-induced NF-kappaB luciferase reporter cells, luminescence; AID 504558; inhibition, % at 12.5 µM; in the data active = inhibition above about 41%
TROY signal inh: inhibitors of TROY-dependent NF-kB signaling; Q293 LMP1-TROYcd NF-kB luciferase reporter, 4 h; inhibition, % at 10 µM; hit rate 0.98% among 360,000; AID 1347056;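 active = compounds whose plate-normalised and pattern-corrected inhibition of the luciferase reporter signal at the single screening dose is 50% or more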
LGR2 inh: Drosophila LGR2 receptor signaling inhibition. HEK293 LGR2, CRE-luciferase, bursicon-stimulated, 4 h. inhibition, % at 9.99 µM. hit rate 0.35% among 380,000;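 active = drop in luminescence signal, shown as inhibition above about 50% in the replicate tests, limit read from the data, passing the limit was not always enough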;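 also: agonist challenge used bursicon conditioned medium at about half maximal strength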
A number is an active result; ! = not active in a repeat.

Screening COc1ccc(CN(C)C[C@H]2Oc3ccc(NS(=O)(=O)c4c(C)noc4C)cc3CC(=O)N([C@H](C)CO)C[C@@H]2C)cc1 returned EWS-Fli inh inactive and LGR2 inh inactive.
Cc1csc2c(N3CCN(C(=S)Nc4ccc(C(F)(F)F)cc4)CC3)ncnc12 was read as EWS-Fli inh inactive, TWEAK Fn14 block inactive, PAX8 reporter inactive, EBV LMP1 NFkB inactive, TROY signal inh inactive and LGR2 inh inactive.
Cc1onc(-c2ccccc2Cl)c1C(=O)N1CCN(c2ccccc2)CC1 was read as TWEAK Fn14 block inactive, EBV LMP1 NFkB inactive, TROY signal inh inactive and LGR2 inh inactive.
Cc1noc(C)c1NC(=O)Nc1ccc2c(c1)C(=O)N([C@H](C)CO)C[C@H](C)[C@H](CN(C)C(=O)Nc1ccccc1)OCCCC[C@H](C)O2 was read as EWS-Fli inh inactive, PAX8 reporter inactive and LGR2 inh inactive.
For O=C(O)c1ccc2oc(=O)c(S(=O)(=O)c3ccc(F)cc3)cc2c1 the results were EWS-Fli inh inactive, TWEAK Fn14 block inactive, PAX8 reporter inactive, EBV LMP1 NFkB inactive, TROY signal inh inactive and LGR2 inh inactive.
`Cc1cccc(Nc2nc3c(s2)CCCC3)c1` gave TWEAK Fn14 block inactive, PAX8 reporter inactive, EBV LMP1 NFkB inactive, TROY signal inh inactive and LGR2 inh inactive.
`O=C(Nc1cccc(C2=NCCN2)c1)Nc1cccc(C2=NCCN2)c1` gave EWS-Fli inh inactive, TWEAK Fn14 block inactive, PAX8 reporter 99, EBV LMP1 NFkB inactive, TROY signal inh inactive and LGR2 inh inactive.
For C[C@H]1CCCCO[C@@H](CN(C)Cc2ccc(C(=O)O)cc2)[C@@H](C)CN([C@@H](C)CO)C(=O)c2cc(NC(=O)NC3CCCCC3)ccc2O1 the results were EWS-Fli inh inactive, PAX8 reporter inactive and LGR2 inh inactive.
`Cc1ccc(C(=O)Nc2ccccc2C(=O)O)cc1S(=O)(=O)Nc1ccc(Br)cc1` gave EWS-Fli inh inactive, TWEAK Fn14 block inactive, PAX8 reporter inactive, EBV LMP1 NFkB inactive, TROY signal inh 51 and LGR2 inh inactive.
For Cc1cc(=O)oc2c(C)c(OCC(=O)N(C)C)ccc12 the results were TWEAK Fn14 block inactive, EBV LMP1 NFkB 42, TROY signal inh inactive and LGR2 inh inactive.
Cc1cc(C(=O)COC(=O)c2ccc(O)cc2)c(C)n1-c1ccccc1F was read as EWS-Fli inh inactive, TWEAK Fn14 block 75, PAX8 reporter inactive, EBV LMP1 NFkB inactive, TROY signal inh 84 and LGR2 inh inactive.
For CCN(CC(=O)c1c(N)n(C)c(=O)n(C)c1=O)c1cccc2ccccc12 the results were TWEAK Fn14 block 99.0, PAX8 reporter inactive, EBV LMP1 NFkB inactive, TROY signal inh 57.5 and LGR2 inh inactive.
For O=C(CSc1ccc(F)cc1)N1CCC(c2nc3ccccc3s2)CC1 the results were TWEAK Fn14 block inactive, EBV LMP1 NFkB inactive, TROY signal inh inactive and LGR2 inh inactive.
For O=C(NCc1ccc2c(c1)OCO2)c1ccc2c(c1)OCCO2 the results were TWEAK Fn14 block inactive, EBV LMP1 NFkB inactive and TROY signal inh inactive.
Screening CCOc1ccc(N2C(=O)CC(NCCc3ccc(S(N)(=O)=O)cc3)C2=O)cc1 (stereo not drawn) returned TWEAK Fn14 block 108.2 and EBV LMP1 NFkB inactive.
Screening C[C@@H]1CN([C@@H](C)CO)C(=O)c2cc(C3=CCCC3)cnc2O[C@H]1CN(C)C returned EWS-Fli inh inactive and LGR2 inh inactive.
`CCOc1cccc(/C=N/NC(=S)Nc2ccccc2[N+](=O)[O-])c1O` gave EWS-Fli inh inactive, TWEAK Fn14 block 100, PAX8 reporter inactive, EBV LMP1 NFkB inactive, TROY signal inh 90 and LGR2 inh 83.
CCCCOc1ccc(C(=O)C(CN2CCOCC2)c2ccccc2)cc1 (stereo not drawn) was read as TWEAK Fn14 block inactive, EBV LMP1 NFkB inactive and TROY signal inh inactive.
`C[C@@H]1CN([C@@H](C)CO)C(=O)Cc2cc(NC(=O)Nc3ccc(C(F)(F)F)cc3)ccc2O[C@H]1CN(C)C(=O)Nc1ccc(C(F)(F)F)cc1` gave EWS-Fli inh inactive, PAX8 reporter 78 and LGR2 inh inactive.
O=C1CC(c2ccsc2)Sc2ccccc2N1 (stereo not drawn) was read as EWS-Fli inh inactive, TWEAK Fn14 block inactive, PAX8 reporter inactive, EBV LMP1 NFkB inactive, TROY signal inh inactive and LGR2 inh inactive.
For CC(=O)N(C)C[C@H]1Oc2ncc(-c3ccccc3C)cc2C(=O)N([C@@H](C)CO)C[C@@H]1C the results were EWS-Fli inh inactive and LGR2 inh inactive.
C[C@@H]1CCCCO[C@@H](CN(C)Cc2ccc(C(F)(F)F)cc2)[C@H](C)CN([C@@H](C)CO)C(=O)c2cc(NC(=O)NC3CCCCC3)ccc2O1 was read as EWS-Fli inh inactive, PAX8 reporter 78 and LGR2 inh inactive.
`COc1ccc(CN2C[C@H](C)[C@@H](OC)CN(C)C(=O)c3ccc(NC(=O)c4nc5ccccc5s4)cc3OC[C@@H]2C)cc1` gave EWS-Fli inh inactive, PAX8 reporter 74 and LGR2 inh inactive.
`C[C@H](O)C#Cc1ccc2c(c1)O[C@@H](CN(C)C(=O)CN(C)C)[C@H](C)CN([C@@H](C)CO)S2(=O)=O` gave EWS-Fli inh inactive and LGR2 inh inactive.
`O=C(NC(=S)Nc1nc2c(s1)CCCC2)c1ccc(C(=O)c2ccccc2)cc1` gave TWEAK Fn14 block inactive, PAX8 reporter inactive, EBV LMP1 NFkB inactive, TROY signal inh inactive and LGR2 inh inactive.
COc1ccc(NC(=O)C2(C)Cc3c(-c4ccc5c(c4)OCO5)ccnc3O2)cn1 (stereo not drawn) was read as EWS-Fli inh 64.2, TWEAK Fn14 block inactive, PAX8 reporter inactive, TROY signal inh inactive and LGR2 inh inactive.
For C[C@@H]1CN([C@H](C)CO)C(=O)Cc2cc(NC(=O)CCCCCC(=O)Nc3ccccc3N)ccc2O[C@@H]1CN(C)Cc1ccc(C(F)(F)F)cc1 the results were EWS-Fli inh inactive, PAX8 reporter 69 and LGR2 inh inactive.
For COc1cc(/C=N/NC(=O)c2ccc(-n3cccc3)cc2)ccc1O the results were TWEAK Fn14 block inactive, PAX8 reporter 72, EBV LMP1 NFkB inactive, TROY signal inh inactive and LGR2 inh inactive.
For COc1ccc2c3c([nH]c2c1)[C@@H](CO)N(C(=O)C1CCC1)CC31CN(C(=O)c2ccccn2)C1 the results were EWS-Fli inh inactive, PAX8 reporter inactive and LGR2 inh inactive.
COc1cccc(-c2cnc3c(c2)C(=O)N([C@H](C)CO)C[C@H](C)[C@H](CN(C)C(=O)NC2CCCCC2)O3)c1 was read as EWS-Fli inh inactive and LGR2 inh inactive.
`C[C@H]1CN([C@@H](C)CO)C(=O)Cc2cc(NC(=O)CCCCCC(=O)Nc3ccccc3N)ccc2O[C@H]1CN(C)CC1CCCCC1` gave EWS-Fli inh 60, PAX8 reporter inactive and LGR2 inh inactive.
`O=C(OCc1nnc(-c2ccc(Cl)cc2)o1)C12CC3CC(CC(O)(C3)C1)C2` gave EWS-Fli inh inactive, TWEAK Fn14 block inactive, PAX8 reporter inactive, EBV LMP1 NFkB inactive, TROY signal inh 67.1 and LGR2 inh inactive.
`Cc1cc(C)n2c(Nc3ccc4c(c3)OCCO4)c(-c3cc4ccccc4o3)nc2n1` gave EWS-Fli inh inactive, TWEAK Fn14 block 96.7, PAX8 reporter inactive, TROY signal inh 85.5 and LGR2 inh 92.2.
CCOc1ccccc1NC(=O)c1c(NC(=O)CCC(=O)O)sc2c1CCCCC2 was read as EWS-Fli inh inactive, TWEAK Fn14 block inactive, PAX8 reporter inactive, EBV LMP1 NFkB inactive, TROY signal inh inactive and LGR2 inh inactive.

Screening data from PubChem.
